From PubChem BioAssay AID2284334 (EPA ToxCast)
Records with an inconclusive call do not appear. The source made the active and inactive calls. Rule for the calls: active = hit-call score of the fitted dose curve at least 0.9, where 1 is the maximum; inconclusive = response in the unintended direction; inactive = score below 0.9.

Molecular target: human Peroxisome Proliferator-activated Receptor alpha (PPARa), PPARA (gene 5465) (UniProt Q07869)
Assay: ATG_hPPARa_EcoTox2: Attagene TRANS-FACTORIAL EcoTox-2 HepG2 Assay for human Peroxisome Proliferator-activated Receptor alpha (PPARa)
Method: ATG_EcoTox2 is a cell-based, multiplexed assay created by modifying the existing Attagene TRANS-FACTORIAL system to include a panel of nuclear receptors from some or all the following species: human (Homo sapiens), african clawed frog (Xenopus laevis), rainbow trout (Oncorhynchus mykiss), japanese medaka (Oryzias latipes), and zebrafish (Danio rerio). The ECOTOX2-FACTORIAL format uses HepG2, a human liver cell line, with measurements taken at 24 hours after chemical dosing in a 24-well plate. ATG_hPPARa_EcoTox2 is one of 29 assay components calculated in the ATG_EcoTox2 assay. It is designed to make measurements of mRNA induction, a form of inducible reporter, as detected with fluorescence intensity signals by Reverse transcription polymerase chain reaction (RT-PCR) and Capillary electrophoresis technology.The assay endpoint ATG_hPPARa_EcoTox2 was analyzed in the positive analysis fitting direction relative to DMSO as the negative control and baseline of activity. Using a type of inducible reporter, measures of mRNA for gain-of-signal activity can be used to understand the reporter gene at the transcription factor-level as they relate to the gene PPARa. Furthermore, this assay endpoint can be referred to as a primary readout, because this assay has produced multiple assay endpoints where this one serves a reporter gene function. […]

Chain of human Peroxisome Proliferator-activated Receptor alpha (PPARa), PPARA (gene 5465) (Q07869 whole entry, looked up): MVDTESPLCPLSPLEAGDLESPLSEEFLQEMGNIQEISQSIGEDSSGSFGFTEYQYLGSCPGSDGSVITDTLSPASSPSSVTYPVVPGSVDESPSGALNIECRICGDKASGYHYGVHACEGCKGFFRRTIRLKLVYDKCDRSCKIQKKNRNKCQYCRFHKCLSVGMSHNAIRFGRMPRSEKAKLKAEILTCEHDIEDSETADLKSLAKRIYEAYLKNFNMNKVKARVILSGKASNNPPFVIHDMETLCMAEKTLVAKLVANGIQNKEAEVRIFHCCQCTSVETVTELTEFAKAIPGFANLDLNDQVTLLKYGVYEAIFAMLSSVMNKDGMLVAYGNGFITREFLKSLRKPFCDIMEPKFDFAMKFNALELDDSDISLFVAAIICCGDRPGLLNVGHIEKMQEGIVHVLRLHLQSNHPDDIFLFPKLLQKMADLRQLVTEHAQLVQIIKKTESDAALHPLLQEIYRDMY

| Structure (SMILES) | AC50 |
| --- | --- |
| O=S(=O)(O)C(F)(F)C(F)(F)C(F)(F)C(F)(F)C(F)(F)C(F)(F)F | 23 µM (active) |
| O=C(O)C(F)(F)C(F)(F)C(F)(F)C(F)(F)C(F)(F)C(F)(F)C(F)(F)F | 11.4 µM (active) |
